Experimental data taken from article PMC7819943, “Rice protein-binding microarrays: a tool to detect cis-acting elements near promoter regions in rice”.
In all, about 68,000 sequences were measured (“fluorescence intensity (a.u.)”: median about 9,100, highest 2% from about 16,000 on). What follows is part of a selection rich in the highest values, with near analogues and random picks from the rest.

What follows are sequences tested against OsWRKY34 (Oryza sativa, UniProt Q0JBA9 1-250) (assay: protein-binding microarray (RPBM); PBS, 2% BSA, 51.3 ng/ul salmon testes DNA, 50 uM zinc acetate, 200 nM TF, 25 C, 1 h; high values mean tight binding). Settings: protein: recombinant; tags: N-terminal polyhistidine and DsRed monomer fusion (pET32a); label: CyDye5-dUTP incorporated in the synthesized complementary strand; 3' TTTTT single-stranded linker to array surface; dsDNA, one strand shown.
Chain of OsWRKY34 (Q0JBA9 entry or part of it): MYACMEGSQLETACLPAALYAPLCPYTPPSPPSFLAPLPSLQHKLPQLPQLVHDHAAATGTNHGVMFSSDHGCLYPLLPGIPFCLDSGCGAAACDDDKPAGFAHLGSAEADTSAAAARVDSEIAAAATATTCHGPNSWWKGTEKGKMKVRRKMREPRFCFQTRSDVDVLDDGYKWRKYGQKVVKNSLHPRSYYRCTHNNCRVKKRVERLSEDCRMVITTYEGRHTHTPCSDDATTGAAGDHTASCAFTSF
Procedure, shortened: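 Per-feature fluorescence intensity (arbitrary units), read on an Axon 4000B scanner, is the binding signal. Transcription factors carrying an N-terminal polyhistidine tag and DsRed fusion were expressed in E. coli BL21-CodonPlus and purified on Ni–NTA. A custom Agilent array, made double-stranded by primer extension with Cy5-dUTP and blocked with 2% BSA, was incubated with 200 nM protein in PBS, 2% BSA, salmon testes DNA and 50 µM zinc acetate at 25 °C for 1 h and then washed.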

Sequence	binding signal
TTTTTTTCTCCTCATTATTCTTCTTTTCTTTCTCTATATTCGGAGTCACCTAGTGCAG	9180 fluorescence intensity (a.u.)
CTGCTAGCCCGGTTAATCTACCAAAACCCGTCTTGATTTACGGAGTCACCTAGTGCAG	9070 fluorescence intensity (a.u.)
GCTGCGGCCGTCAACGTGGTCGTCGTCTCCGCGGCCGCCGCGGAGTCACCTAGTGCAG	46900 fluorescence intensity (a.u.)
AAAAGGCGTTTGCTTGTTTTTGCTGTGGGTTAATTCGCCTCGGAGTCACCTAGTGCAG	8090 fluorescence intensity (a.u.)
TCTGGGTATCCTCTGTTATGTCATCTTCACCTCCATTTGGCGGAGTCACCTAGTGCAG	8690 fluorescence intensity (a.u.)
ACCCACCACAACCAGTGATCAGACACCACCTACCGCGCGCCGGAGTCACCTAGTGCAG	8330 fluorescence intensity (a.u.)
GCCCCAACCTCGTCGCTACCCGCGAGCCTCGGCTTATCGACGGAGTCACCTAGTGCAG	65100 fluorescence intensity (a.u.)
AGGCTATCGTATGACTTTCTTCTGCTTTCATTTGTGTTCACGGAGTCACCTAGTGCAG	15300 fluorescence intensity (a.u.)
CTCTAATTTTCTTTGCGTGTTCCATCATCAATATGGTATTCGGAGTCACCTAGTGCAG	10700 fluorescence intensity (a.u.)
TTCGGGGTGTTCGTCAAAAATGTGGGGAGGAGGCATGGATCGGAGTCACCTAGTGCAG	13100 fluorescence intensity (a.u.)
GTGCGGTTTTTCTCCTGGTTCTTTTGTGTACTTTATACCACGGAGTCACCTAGTGCAG	18200 fluorescence intensity (a.u.)
TTAATCTTCACGCGTTTGCTTACTCCTATATATATATGTACGGAGTCACCTAGTGCAG	9730 fluorescence intensity (a.u.)
ACCAGTTAATGTACATTTGCAATTATATTTTGTTATTTTTCGGAGTCACCTAGTGCAG	8230 fluorescence intensity (a.u.)
ACAGCCTATATACACTACTCACTCCGTCTCAGAATATAAGCGGAGTCACCTAGTGCAG	8900 fluorescence intensity (a.u.)
ACCATGTAACGAGTAATCTTTTGACCTGTGCCACGTCATCCGGAGTCACCTAGTGCAG	9160 fluorescence intensity (a.u.)
CACTCCACCATTGTCATCTTTACTATCGGTAATTGTTGATCGGAGTCACCTAGTGCAG	8440 fluorescence intensity (a.u.)
TTCTTGCTAGTTCTTGTAGTATCTGGTTCTTGCTAGTTCTCGGAGTCACCTAGTGCAG	10800 fluorescence intensity (a.u.)
TTCCAGTTAGCAACGCATTGAGCCATTTTTACATATTCTGCGGAGTCACCTAGTGCAG	57100 fluorescence intensity (a.u.)
TTTTTGTGTGTGTGCTGTGTTCTTGGGTTTCTTGGCAATGCGGAGTCACCTAGTGCAG	8650 fluorescence intensity (a.u.)
ACTTTGTAGCCCAATAACCACTATTTGATTCAACAGGTTTCGGAGTCACCTAGTGCAG	9900 fluorescence intensity (a.u.)
GAGAAGAGGAGAGAGAGTGAGAGTGGGCGACAATTTTATCCGGAGTCACCTAGTGCAG	64200 fluorescence intensity (a.u.)
CGGTAGGGCGAGCACGGGTGGGGTTGGTGGTGATTTTTTTCGGAGTCACCTAGTGCAG	20800 fluorescence intensity (a.u.)

Sequence	binding signal
TGGGAGCTTTGCTTGGGGTGTGTGTGTGTTTGGGTGGTGCCGGAGTCACCTAGTGCAG	10900 fluorescence intensity (a.u.)
GCTCCTCGTCGCCACCGATCCCCGCCGCCGGCTTGCCTCACGGAGTCACCTAGTGCAG	9340 fluorescence intensity (a.u.)
TTGTTCTTTTTGGTCTGGTTTTTTTGTGGTTTCTTGATTGCGGAGTCACCTAGTGCAG	9010 fluorescence intensity (a.u.)
AGTCCGTGCTGCAGATCTGCTCTTTTCTCTTCGTTTAACTCGGAGTCACCTAGTGCAG	10300 fluorescence intensity (a.u.)
CCATCACCACCTCCCGATCCGCGCGCTTTCTCTCCCGCGCCGGAGTCACCTAGTGCAG	9090 fluorescence intensity (a.u.)
TAGTTTTGTTTAATTCCTGTCTCGGGTTTGGTTGGTTGCTCGGAGTCACCTAGTGCAG	19100 fluorescence intensity (a.u.)
ATCACACGCTGCACCTCTCCCGCGCCCACCAGTCCACTCACGGAGTCACCTAGTGCAG	18500 fluorescence intensity (a.u.)
TGGGGTTGAGGGAGGGTGCCGCGGGTGGCTGGCGGAGGACCGGAGTCACCTAGTGCAG	10600 fluorescence intensity (a.u.)
GTTCTTGGTTCCTGCATTTCTTTTCTTTTTTGCCTTTGTTCGGAGTCACCTAGTGCAG	11300 fluorescence intensity (a.u.)
AATCTGTGGCGATAACCTGTATGCTCACACACTTGCCTCTCGGAGTCACCTAGTGCAG	8610 fluorescence intensity (a.u.)
AAACTCTCACTCGCTCACTCACACCTCACACGCTGCTGCTCGGAGTCACCTAGTGCAG	8070 fluorescence intensity (a.u.)
GTCGTTCGCTCTTTTATCCTTTTCGGACAATTTCACTTTCCGGAGTCACCTAGTGCAG	19200 fluorescence intensity (a.u.)
CATCTCCTCCGTTTTCCGCGCACATGTTTTTTAAACTGCTCGGAGTCACCTAGTGCAG	10400 fluorescence intensity (a.u.)
CTGATTTGCGGGTTCCACATGGATTTTATTTTTTTGTTTCCGGAGTCACCTAGTGCAG	11400 fluorescence intensity (a.u.)
CCACAACACCGCAACACACTGTCCTTGCTTCTTCATTGATCGGAGTCACCTAGTGCAG	8750 fluorescence intensity (a.u.)
CTCGCTTTTCTCTTTTTTGATACTGTCTCGTGGTTTCTTGCGGAGTCACCTAGTGCAG	18400 fluorescence intensity (a.u.)
AAATGTATTTATTTTTTTTCTACTCCCTCCGCCCCTTAATCGGAGTCACCTAGTGCAG	8590 fluorescence intensity (a.u.)
GGGCCTATAACTGTAGTTCCATCACGTCTCTCTGTACGTTCGGAGTCACCTAGTGCAG	8820 fluorescence intensity (a.u.)
CTCGTGTGTCTTGCGGGCGGGTGATCTTTCCACATACAGACGGAGTCACCTAGTGCAG	19200 fluorescence intensity (a.u.)
TTTTTGGGGTTTTCTCTTCTTGATTGATTCGTTCTTGGCGCGGAGTCACCTAGTGCAG	13100 fluorescence intensity (a.u.)
TATGGGTAGGTTCTTGTTCTATGGGGCAGGGGTCTTAAAGCGGAGTCACCTAGTGCAG	17100 fluorescence intensity (a.u.)
GACGTATCATAGTCTCTGTTTAGATTTCTAGTACTATGATCGGAGTCACCTAGTGCAG	9340 fluorescence intensity (a.u.)

Sequence	binding signal
TGGTTTTCTGTTTTCTTGGTTTTGGGTGGTGGCAGTTGACCGGAGTCACCTAGTGCAG	23200 fluorescence intensity (a.u.)
GCGCTACGGACGGAAGAGACGGAGTGGCACGGAATAAAGACGGAGTCACCTAGTGCAG	61600 fluorescence intensity (a.u.)
TAAAGTCAAACTGTTTTTTTAAGTTTGACCAAGCTTTTGACGGAGTCACCTAGTGCAG	10400 fluorescence intensity (a.u.)
CTTTCTTTGACTGTTGCCTTTTATTTTGTGCAGGTTGTATCGGAGTCACCTAGTGCAG	11300 fluorescence intensity (a.u.)
ATATTACTGGTGTTTACTTGCTTTTCTTTTTTTAAAAAAACGGAGTCACCTAGTGCAG	9160 fluorescence intensity (a.u.)
TTTAAAACTAGGACCTGAGTAAATATTTTTCTTGAGTTTTCGGAGTCACCTAGTGCAG	8040 fluorescence intensity (a.u.)
TTGCATTTTTGACTGTTTGCGTTGACTCCCTCACTTCTTCCGGAGTCACCTAGTGCAG	16400 fluorescence intensity (a.u.)
AAATATGGTGGGCCCCACATGGCTGCGCCTCAAGCTTCTCCGGAGTCACCTAGTGCAG	9100 fluorescence intensity (a.u.)
GGACCACCCTGCCGCGGACATCACCCATCTCGTCATCTCCCGGAGTCACCTAGTGCAG	9570 fluorescence intensity (a.u.)
ACCGGCTCTCTAATCCTTAAATTCTGGCTTTGCTGCTAGTCGGAGTCACCTAGTGCAG	9240 fluorescence intensity (a.u.)
ATGCCGCTCTATCTCTCTCTCTCTCTCTCTCTCTCTCTCTCGGAGTCACCTAGTGCAG	9760 fluorescence intensity (a.u.)
GTGTGTTTTTCTGCCATTTTTCGCCTTAGGTCTTCGCAATCGGAGTCACCTAGTGCAG	12300 fluorescence intensity (a.u.)
GAGGAGGAGGAGGAGGAGGAGGAGGATGCGGGTGGTGGTGCGGAGTCACCTAGTGCAG	10500 fluorescence intensity (a.u.)
CACATGTCATTGTCACACACACGCGCGCCCCATTGGACATCGGAGTCACCTAGTGCAG	9860 fluorescence intensity (a.u.)
CTCTTGGCGATTTGCGGAAGTTGTTGTTGTCCCCTTGCTCCGGAGTCACCTAGTGCAG	8060 fluorescence intensity (a.u.)
TTTAATGTATCACACCGTTAATTTTTTTTCAACGTTTGACCGGAGTCACCTAGTGCAG	8900 fluorescence intensity (a.u.)
ATTTTATTGTTGCGGTTGCCAATCAACAACGACGTCATTTCGGAGTCACCTAGTGCAG	9550 fluorescence intensity (a.u.)
TACTCCCTCCGTATTTTAATGTATGACGCCGTTGACTTTTCGGAGTCACCTAGTGCAG	13900 fluorescence intensity (a.u.)
TAGGTTTTTTTTTACTTTTTAACTTGGCTGATTTTATTGACGGAGTCACCTAGTGCAG	8760 fluorescence intensity (a.u.)
AGTCAGTGACATCTATCTTTTCATCGATGTGTCTATTGCCCGGAGTCACCTAGTGCAG	8640 fluorescence intensity (a.u.)
TATATACTCCCTCCATATTTTAATGTATGACGCCGTTGACCGGAGTCACCTAGTGCAG	9880 fluorescence intensity (a.u.)
TTGACGCCGTTGACTTTTTAATACATGTTTGACCATTCGTCGGAGTCACCTAGTGCAG	44300 fluorescence intensity (a.u.)

Sequence	binding signal
GGGCTGACGGGTGGGGTCCATGTTGTTTTCCTCTTAGGCACGGAGTCACCTAGTGCAG	23000 fluorescence intensity (a.u.)
CTTAGGGTCGGGAAGGGGAGAGGCGGTGGCGGGCGGCTGACGGAGTCACCTAGTGCAG	13400 fluorescence intensity (a.u.)
TCCGTCCCTGCAGTCACCTTATTGGTCAAATTTTAAATATCGGAGTCACCTAGTGCAG	13400 fluorescence intensity (a.u.)
GCTTCTTCCGTTGCAATTCCATTCTCCTCTCTCTCCTGCTCGGAGTCACCTAGTGCAG	11400 fluorescence intensity (a.u.)
TGATCGCTCGCCGCCGCGGCCGCTCTCCCGCCGGCGCCGCCGGAGTCACCTAGTGCAG	9560 fluorescence intensity (a.u.)
CCCCTCGAGTCTGATCCTCCCACTACCAACGTCCACCGGCCGGAGTCACCTAGTGCAG	9210 fluorescence intensity (a.u.)
TTGACCTGCTAGCCTTTTTTTTTTCGCAAATCTATTCCTGCGGAGTCACCTAGTGCAG	8440 fluorescence intensity (a.u.)
ATGGTTCGATTATTGGTGGAGTTCTCTCTCGGTTTCTCCGCGGAGTCACCTAGTGCAG	10600 fluorescence intensity (a.u.)
GGCGCCGGGGTGGGGTGGTGCTGGAGCCACCGGAGGAGCGCGGAGTCACCTAGTGCAG	9730 fluorescence intensity (a.u.)
AAGGCTTATCACTTCGATTTTTATTTTAGTCCTTGTACTTCGGAGTCACCTAGTGCAG	8460 fluorescence intensity (a.u.)
GGAGGTCAGGATTGTTGTGGTGGGGAATTGGAGGGAAATGCGGAGTCACCTAGTGCAG	19600 fluorescence intensity (a.u.)
GTAGCAATGGGCGGCGGGGAGCGGGGCTGAGCGGCAGCCGCGGAGTCACCTAGTGCAG	8150 fluorescence intensity (a.u.)
TCGTTTTTCTCTTTAGTGTGTGTGTGTTGCGTTTTTGCAACGGAGTCACCTAGTGCAG	10300 fluorescence intensity (a.u.)
TGATACCGTTGACTTTTCACATAACTTGGTCGTTCGTTTTCGGAGTCACCTAGTGCAG	34100 fluorescence intensity (a.u.)
GTAGATGTCGGGTGGGATGGTTTCAGGAAAAGAAACATGACGGAGTCACCTAGTGCAG	12800 fluorescence intensity (a.u.)
GGAGGGTCTGTTTTCTTGTGTGCGAGCCTTGCTAGTTGCTCGGAGTCACCTAGTGCAG	16500 fluorescence intensity (a.u.)
GCGCTGTGGTCCCGGCGCCGGCAGTGGTTGCTTCTGCGCGCGGAGTCACCTAGTGCAG	8560 fluorescence intensity (a.u.)
CGCTTACAGTCCACTCTCCACTGCGCCCGCATGAGTCATGCGGAGTCACCTAGTGCAG	8880 fluorescence intensity (a.u.)
TTTTTATACTGTTGGTACATATTCAAATTTGTCAAACATTCGGAGTCACCTAGTGCAG	8960 fluorescence intensity (a.u.)
ATCCCACCGTGGCGCCACCCTATTGGGCCCTACTCTTCAGCGGAGTCACCTAGTGCAG	8780 fluorescence intensity (a.u.)
GTAGTAGGGGAGGAGTGTATCTAGTAGTATAGGGAGGGAGCGGAGTCACCTAGTGCAG	13000 fluorescence intensity (a.u.)
TTCAGAGTATTGTGATCCTTAAATCGAACCGTTGACTCTACGGAGTCACCTAGTGCAG	9490 fluorescence intensity (a.u.)
